# “And” between values parts separate entries of the source, which are not always exact repeats. Identical values can stand only once. Inconclusive results are not listed. The source made the active and inactive calls. The calls were made as follows: active = hit-call score of the fitted dose curve at least 0.9, where 1 is the maximum; inconclusive = response in the unintended direction; inactive = score below 0.9.
# Columns and labels:
# [1] = biological target: Bile acid receptor (Homo sapiens) (UniProt Q96RI1); assay: NVS_NR_hFXR_Agonist: NovaScreen (NVS) Nuclear Receptor Binding Assay for human Farnesoid X Receptor Agonism (FXR) (AID 2283347)
# Bile acid receptor (Homo sapiens), sequence (Q96RI1 whole entry, looked up): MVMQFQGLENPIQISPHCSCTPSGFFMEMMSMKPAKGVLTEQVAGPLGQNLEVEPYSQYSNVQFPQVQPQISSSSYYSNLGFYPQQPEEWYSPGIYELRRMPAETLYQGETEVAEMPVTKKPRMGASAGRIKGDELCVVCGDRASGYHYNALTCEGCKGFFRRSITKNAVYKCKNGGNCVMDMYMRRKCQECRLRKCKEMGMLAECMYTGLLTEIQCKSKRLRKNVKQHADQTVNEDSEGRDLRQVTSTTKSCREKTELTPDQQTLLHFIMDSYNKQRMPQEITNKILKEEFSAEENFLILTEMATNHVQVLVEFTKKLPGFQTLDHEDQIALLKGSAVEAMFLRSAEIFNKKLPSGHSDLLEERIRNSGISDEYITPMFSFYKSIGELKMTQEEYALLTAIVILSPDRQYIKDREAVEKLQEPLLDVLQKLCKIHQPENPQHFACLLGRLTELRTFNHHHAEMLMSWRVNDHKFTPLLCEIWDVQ
# Summary of the method: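 Cell-free TR-FRET binding assay with extracted human FXR protein, agonist format, read 1 h after dosing. Primary screen at 25 uM single concentration in duplicate, actives retested in concentration series; gain of signal versus DMSO.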
# [2] = biological target: Estrogen receptor (Homo sapiens) (UniProt P03372); assay: NVS_NR_hER: NovaScreen (NVS) Nuclear Receptor Binding Assay for human Estrogen Receptor (ER) (AID 2283348)
# Estrogen receptor (Homo sapiens), sequence (P03372 whole entry, looked up, the tested form may be a part): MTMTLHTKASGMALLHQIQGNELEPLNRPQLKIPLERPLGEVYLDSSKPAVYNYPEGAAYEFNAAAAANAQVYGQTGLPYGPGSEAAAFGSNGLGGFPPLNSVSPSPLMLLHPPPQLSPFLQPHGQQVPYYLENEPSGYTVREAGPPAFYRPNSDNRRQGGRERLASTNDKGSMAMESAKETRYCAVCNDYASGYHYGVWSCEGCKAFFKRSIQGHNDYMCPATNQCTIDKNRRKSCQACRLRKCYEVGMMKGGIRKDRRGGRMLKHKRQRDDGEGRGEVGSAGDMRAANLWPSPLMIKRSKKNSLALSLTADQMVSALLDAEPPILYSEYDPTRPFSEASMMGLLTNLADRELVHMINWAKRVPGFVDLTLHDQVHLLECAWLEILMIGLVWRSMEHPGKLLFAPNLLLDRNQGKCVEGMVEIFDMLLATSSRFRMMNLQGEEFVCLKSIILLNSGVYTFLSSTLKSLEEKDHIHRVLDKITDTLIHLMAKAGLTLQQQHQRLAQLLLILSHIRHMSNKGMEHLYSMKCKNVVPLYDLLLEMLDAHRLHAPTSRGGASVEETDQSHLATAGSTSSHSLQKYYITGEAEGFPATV
# Summary of the method: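 Scintillation signal from bound radioligand was measured 18 hours after chemical addition to cell-free MCF7 protein extracts, with DMSO as baseline. Activity was scored as signal loss; compounds ran first at 25 uM in duplicate.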
# [3] = biological target: bovine Gamma-Aminobutyric Acid Type A Receptor Agonist (GABAR Agonist), GABRA1 (gene 780973) (UniProt P08219); assay: NVS_LGIC_bGABAR_Agonist: NovaScreen (NVS) Ligand-Gated Ion Channel Assay for bovine Gamma-Aminobutyric Acid Type A Receptor Agonist (GABAR Agonist) (AID 2283338)
# bovine Gamma-Aminobutyric Acid Type A Receptor Agonist (GABAR Agonist), GABRA1 (gene 780973), sequence (P08219 whole entry, looked up): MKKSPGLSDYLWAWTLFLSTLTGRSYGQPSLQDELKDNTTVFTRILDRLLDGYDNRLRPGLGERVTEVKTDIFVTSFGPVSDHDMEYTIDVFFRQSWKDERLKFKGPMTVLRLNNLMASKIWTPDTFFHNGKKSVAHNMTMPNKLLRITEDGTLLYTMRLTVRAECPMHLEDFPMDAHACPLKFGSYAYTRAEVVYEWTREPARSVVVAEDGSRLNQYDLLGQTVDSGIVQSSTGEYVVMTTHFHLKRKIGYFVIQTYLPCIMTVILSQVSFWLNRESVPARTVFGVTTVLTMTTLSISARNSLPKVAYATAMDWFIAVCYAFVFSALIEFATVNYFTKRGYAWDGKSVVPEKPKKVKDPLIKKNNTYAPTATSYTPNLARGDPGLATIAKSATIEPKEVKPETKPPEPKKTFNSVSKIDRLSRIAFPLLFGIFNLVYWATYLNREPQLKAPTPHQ
# Summary of the method: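 Radioligand binding to bovine cerebellar membranes in agonist format, read by filter-based scintillation counting after 1 h. Primary screen in duplicate at 25 uM, with actives followed in concentration series. Gain of signal versus DMSO.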
# NCBI gene 100848466 = assay: NVS_NR_bPR: NovaScreen (NVS) Nuclear Receptor Binding Assay for bovine Progextron Receptor (PR) (AID 2283343);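 as to AC50: actives lower bound radioligand signal below DMSO meaning displacement of the label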
# Summary of the method: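 Membranes from bovine uterus; radiolabelled ligand plus test chemical; 18 h; scintillation read-out. Activity = signal loss vs DMSO. Primary: 25 uM, duplicate; secondary: concentration series.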
# [4] = biological target: Estrogen receptor (Homo sapiens) (UniProt P03372); assay: OT_ER_ERaERa_1440: Odyssey Thera (OT) 24-hour HEK293T Protein-Complementation Assay for Estrogen Receptor-alpha/-alpha Homodimer (AID 2283349);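 also: hits raise fluorescence above DMSO for agonists and antagonists alike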
# Summary of the method: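 Protein-fragment complementation between two human ERα ligand-binding domains (aa 310-547) in stably transfected HEK293T cells was monitored after 24 h treatment, using fluorescence intensity relative to vehicle controls.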
# [5] = biological target: chimpanzee Androgen Receptor (AR), AR (gene 747460) (UniProt O97775); assay: NVS_NR_cAR: NovaScreen (NVS) Nuclear Receptor Binding Assay for chimpanzee Androgen Receptor (AR) (AID 2283346);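 also: radioligand displacement from AR measured by scintillation counting in a cell-free assay; a loss of bound radioligand signal versus DMSO counts as binding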
# chimpanzee Androgen Receptor (AR), AR (gene 747460), sequence (O97775 whole entry, looked up): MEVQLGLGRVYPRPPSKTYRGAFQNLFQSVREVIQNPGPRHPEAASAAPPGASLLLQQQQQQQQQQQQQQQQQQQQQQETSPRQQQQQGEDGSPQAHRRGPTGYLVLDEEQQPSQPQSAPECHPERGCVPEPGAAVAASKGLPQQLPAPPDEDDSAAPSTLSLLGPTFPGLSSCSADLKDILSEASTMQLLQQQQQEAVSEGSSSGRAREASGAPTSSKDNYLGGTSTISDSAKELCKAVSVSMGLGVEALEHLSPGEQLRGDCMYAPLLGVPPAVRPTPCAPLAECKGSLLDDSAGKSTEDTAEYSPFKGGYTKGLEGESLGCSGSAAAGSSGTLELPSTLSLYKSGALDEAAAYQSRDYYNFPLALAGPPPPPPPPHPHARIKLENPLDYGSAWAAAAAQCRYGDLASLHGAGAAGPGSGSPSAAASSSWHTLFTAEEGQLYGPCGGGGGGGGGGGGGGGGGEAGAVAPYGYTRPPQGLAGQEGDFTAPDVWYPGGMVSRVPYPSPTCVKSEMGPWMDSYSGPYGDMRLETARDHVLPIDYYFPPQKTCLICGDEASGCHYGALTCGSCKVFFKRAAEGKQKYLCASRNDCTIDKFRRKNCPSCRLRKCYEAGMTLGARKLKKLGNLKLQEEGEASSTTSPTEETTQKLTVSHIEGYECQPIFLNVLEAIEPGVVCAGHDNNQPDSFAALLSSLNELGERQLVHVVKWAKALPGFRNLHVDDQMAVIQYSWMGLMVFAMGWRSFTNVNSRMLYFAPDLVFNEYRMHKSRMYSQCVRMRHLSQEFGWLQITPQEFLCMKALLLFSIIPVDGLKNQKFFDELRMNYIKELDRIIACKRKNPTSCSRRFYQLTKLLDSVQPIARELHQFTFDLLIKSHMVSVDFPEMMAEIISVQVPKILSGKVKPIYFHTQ
# Summary of the method: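 Cell-free competition binding with insect-cell (Sf9/Sf21) extracted chimpanzee AR; scintillation signal from lysate at 72 h. Screened in duplicate at 25 uM, then concentration-response for actives; fitting relative to DMSO.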
# [6] = test system: guinea pig Histamine Receptor (H2), gene 100729734; assay: NVS_GPCR_gH2: NovaScreen (NVS) G Protein-Coupled Receptor Assay for guinea pig Histamine Receptor (H2) (AID 2283342)
# Summary of the method: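 Radioligand displacement on guinea pig striatal membranes, 1 h after dosing, filter-based scintillation counting; loss of signal versus DMSO. Single-point screen at 25 uM in duplicate, then concentration-response up to 50 uM.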
# [7] = biological target: rat Gamma-Aminobutyric Acid Type A Receptor BDZ, alpha 6 site (GABARa6), Gabra6 (gene 29708) (UniProt P30191); assay: NVS_LGIC_rGABARa6: NovaScreen (NVS) Ligand-Gated Ion Channel Assay for rat Gamma-Aminobutyric Acid Type A Receptor BDZ, alpha 6 site (GABARa6) (AID 2283339)
# rat Gamma-Aminobutyric Acid Type A Receptor BDZ, alpha 6 site (GABARa6), Gabra6 (gene 29708), sequence (P30191 whole entry, looked up): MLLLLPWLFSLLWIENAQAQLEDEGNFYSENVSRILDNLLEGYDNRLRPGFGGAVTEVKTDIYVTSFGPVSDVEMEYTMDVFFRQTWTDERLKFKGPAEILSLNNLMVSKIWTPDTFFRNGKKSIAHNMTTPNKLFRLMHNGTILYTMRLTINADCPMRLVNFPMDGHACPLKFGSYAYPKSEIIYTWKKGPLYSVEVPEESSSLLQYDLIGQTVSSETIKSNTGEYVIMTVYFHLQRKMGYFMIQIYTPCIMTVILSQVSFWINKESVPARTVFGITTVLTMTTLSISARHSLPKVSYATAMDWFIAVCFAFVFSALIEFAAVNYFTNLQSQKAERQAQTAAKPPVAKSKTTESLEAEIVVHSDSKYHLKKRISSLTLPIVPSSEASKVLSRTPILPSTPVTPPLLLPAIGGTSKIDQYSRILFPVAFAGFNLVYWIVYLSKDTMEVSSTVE
# Procedure: NVS_LGIC_rGABARa6 is a biochemical, single-readout assay that uses extracted gene-proteins from Rat cerebellar membranes in a tissue-based cell-free assay. Measurements were taken 1 hour after chemical dosing in a 48-well plate.NVS_LGIC_rGABARa6 is one of one assay component(s) measured or calculated from the NVS_LGIC_rGABARa6 assay. It is designed to make measurements of radioligand binding, a form of binding reporter, as detected with scintillation counting signals by Filter-based radiodetection technology.Data from the assay component NVS_LGIC_rGABARa6 was analyzed into 1 assay endpoint. This assay endpoint, NVS_LGIC_rGABARa6, was analyzed in the positive analysis fitting direction relative to DMSO as the negative control and baseline of activity. Using a type of binding reporter, loss-of-signal activity can be used to understand changes in the binding as they relate to the gene Gabra6. Furthermore, this assay endpoint can be referred to as a primary readout, because the performed assay has only produced 1 assay endpoint. To generalize the intended target to other relatable targets, this assay endpoint is annotated to the ion channel intended target family, where the subfamily is ligand-gated ion channel. […]
# [8] = biological target: rat Glutamate, MK-801 Agonist Site (GluNMDA_MK801), Grin1 (gene 24408) (UniProt P35439); assay: NVS_LGIC_rGluNMDA_MK801_Agonist: NovaScreen (NVS) Ligand-Gated Ion Channel Assay for rat Glutamate, MK-801 Agonist Site (GluNMDA_MK801) (AID 2283340)
# Summary of the method: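 Radioligand binding at MK-801 site in rat forebrain membranes, 1.5 h incubation, filter-based scintillation counting. Initially 25 uM in duplicate; actives then run in concentration-response up to 50 uM, fitted for gain of signal versus DMSO.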
# [9] = biological target: rat Glycine Receptor, Strychnine-sensitive (GlyRStrySens), Glra1 (gene 25674) (UniProt P07727); assay: NVS_LGIC_rGlyRStrySens: NovaScreen (NVS) Ligand-Gated Ion Channel Assay for rat Glycine Receptor, Strychnine-sensitive (GlyRStrySens) (AID 2283341)
# rat Glycine Receptor, Strychnine-sensitive (GlyRStrySens), Glra1 (gene 25674), sequence (P07727 whole entry, looked up): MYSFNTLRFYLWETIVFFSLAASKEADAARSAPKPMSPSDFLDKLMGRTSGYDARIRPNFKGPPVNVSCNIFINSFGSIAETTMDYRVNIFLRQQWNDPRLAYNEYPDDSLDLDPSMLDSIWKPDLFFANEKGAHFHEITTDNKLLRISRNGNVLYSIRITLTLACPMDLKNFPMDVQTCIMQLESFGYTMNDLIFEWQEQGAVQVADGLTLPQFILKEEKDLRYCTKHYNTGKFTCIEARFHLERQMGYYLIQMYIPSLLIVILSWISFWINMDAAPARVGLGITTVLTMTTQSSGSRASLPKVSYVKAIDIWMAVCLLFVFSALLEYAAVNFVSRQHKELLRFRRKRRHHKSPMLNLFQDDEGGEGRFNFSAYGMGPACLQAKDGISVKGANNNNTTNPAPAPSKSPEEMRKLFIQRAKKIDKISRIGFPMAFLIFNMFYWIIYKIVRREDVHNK
# Summary of the method: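 Radioligand displacement on rat spinal cord membranes, 1 hr, filter scintillation read-out. Single-concentration duplicate screen at 25 uM; chemicals meeting threshold (e.g., 30% inhibition) rerun in concentration-response up to 50 uM. Loss of binding fitted versus DMSO.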
compound,measurement,setting,value
COC(=O)c1ccccc1CS(=O)(=O)NC(=O)Nc1nc(OC)cc(OC)n1,outcome,[1],inactive
same,outcome,[2],inactive
O=[N+]([O-])/N=C1\NCCN1Cc1ccc(Cl)nc1,outcome,[3],inactive
same,outcome,NCBI gene 100848466,inactive
same,outcome,[2],inactive
same,outcome,[4],inactive
CCCN(CCOc1c(Cl)cc(Cl)cc1Cl)C(=O)n1ccnc1,AC50,NCBI gene 100848466,5.4 µM (active)
same,AC50,[5],19.7 µM (active)
Oc1ccc(Cl)cc1Cc1ccccc1,outcome,[3],inactive
same,AC50,NCBI gene 100848466,12.9 µM (active) [middle of 6 runs]
same,AC50,[5],15.3 µM (active) and 15.7 µM (active) and 19.7 µM (active)
CCOCN(C(=O)CCl)c1c(C)cccc1CC,outcome,[6],inactive
same,AC50,[5],15.5 µM (active)
same,outcome,[4],inactive
COP(=S)(OC)Oc1ccc([N+](=O)[O-])cc1,AC50,NCBI gene 100848466,7.33 µM (active)
same,AC50,[5],14.6 µM (active)
CC(C)OC(=O)Nc1cccc(Cl)c1,outcome,[7],inactive
same,outcome,[4],inactive
O=S(=O)(O)C(F)(F)C(F)(F)C(F)(F)C(F)(F)C(F)(F)C(F)(F)C(F)(F)C(F)(F)F,outcome,[3],inactive
same,AC50,NCBI gene 100848466,25 µM (active) [middle of 5 runs]
same,AC50,[5],5.81 µM (active)
CNC(=O)CSP(=S)(OC)OC,outcome,NCBI gene 100848466,inactive
same,outcome,[4],inactive
CC[C@H](C)[C@H]1O[C@]2(C=C[C@@H]1C)C[C@@H]1C[C@@H](C/C=C(\C)[C@@H](O[C@H]3C[C@H](OC)[C@@H](O[C@H]4C[C@H](OC)[C@@H](O)[C@H](C)O4)[C@H](C)O3)[C@@H](C)/C=C/C=C3\CO[C@@H]4[C@H](O)C(C)=C[C@@H](C(=O)O1)[C@]34O)O2 (tested in a mixture with another compound),outcome,[8],inactive
same,AC50,[9],0.494 µM (active)
same,AC50,NCBI gene 100848466,6.14 µM (active)
same,AC50,[5],5.41 µM (active)
same,outcome,[4],inactive
CC(C)(C)C(O)/C(=C\c1ccc(Cl)cc1Cl)n1cncn1 (stereo not given),outcome,NCBI gene 100848466,inactive
same,AC50,[5],1.51 µM (active)
same,outcome,[4],inactive
C[C@H]1[C@H](c2ccc(Cl)cc2)SC(=O)N1C(=O)NC1CCCCC1,outcome,NCBI gene 100848466,inactive
same,outcome,[2],inactive
same,outcome,[4],inactive
O=C(O)C(F)(F)C(F)(F)C(F)(F)C(F)(F)C(F)(F)C(F)(F)C(F)(F)F,outcome,NCBI gene 100848466,inactive
Oc1cc(Cl)ccc1Oc1ccc(Cl)cc1Cl,outcome,NCBI gene 100848466,inactive
same,AC50,[5],12.4 µM (active) and 15.3 µM (active) and 12.2 µM (active)
same,outcome,[1],inactive
COc1nn(CSP(=S)(OC)OC)c(=O)s1,outcome,NCBI gene 100848466,inactive
same,outcome,[4],inactive
N#Cc1c(Cl)c(Cl)c(Cl)c(C#N)c1Cl,outcome,NCBI gene 100848466,inactive
same,outcome,[5],inactive
same,outcome,[4],inactive
[2H]C1([2H])[n+]2ccccc2-c2cccc[n+]2C1([2H])[2H],outcome,[3],inactive
ClC1C(Cl)C(Cl)C(Cl)C(Cl)C1Cl (stereo not given),outcome,NCBI gene 100848466,inactive
O=C(Nc1ccccc1)Nc1cnns1,AC50,[7],3.68 µM (active)
same,outcome,[4],inactive
CC(C)(C)C(O)C(Oc1ccc(Cl)cc1)n1cncn1 (stereo not given),AC50,NCBI gene 100848466,39.8 µM (active)
same,AC50,[5],19.6 µM (active) and 25 µM (active) and 20.5 µM (active)
O=[N+]([O-])c1c(Cl)c(Cl)c(Cl)c(Cl)c1Cl,outcome,NCBI gene 100848466,inactive
same,outcome,[4],inactive
COP(=S)(OC)Oc1ccc(SC)c(C)c1,AC50,NCBI gene 100848466,16.3 µM (active)
same,outcome,[2],inactive
same,outcome,[4],inactive
CC1(C)C(C=C(Cl)Cl)C1C(=O)OC(C#N)c1ccc(F)c(Oc2ccccc2)c1 (stereo not given),outcome,NCBI gene 100848466,inactive
same,outcome,[2],inactive
same,outcome,[4],inactive
Cc1cc(C)nc(NC(=O)NS(=O)(=O)c2ccccc2C(=O)OC2COC2)n1,outcome,[1],inactive
COC(=O)c1ccccc1S(=O)(=O)NC(=O)N(C)c1nc(C)nc(OC)n1,outcome,[1],inactive
OCCOc1ccccc1,outcome,[1],inactive
